Only a selection was taken, and hits are over-represented in it overall.
U2OS ROS induce: ROS inducers in U2OS cancer cells, primary screen, cell-based, H2DCF-DA fluorescence. U2OS ROS induction. ROS induction (% of piperlongumine), % at 10 µM. actives 2% (n = 46,000). AID 624156, 2012; in the data active means ROS induction above about 79%, passing the limit was not always enough
A number is an active result; 0 = inactive.

SMILES | U2OS ROS induce
COc1ccc(Cl)cc1N(CC(=O)Nc1ccc(F)c(F)c1)S(C)(=O)=O | 0
CCCn1c2ccccc2c2nnc(SCCCC(=O)c3ccc4c(c3)OCCO4)nc21 | 142
C[C@H](CO)N1C[C@H](C)[C@H](CN(C)C)Oc2ncc(-c3cc4ccccc4o3)cc2C1=O | 0
CN1CCN(Cc2c(O)ccc3c(=O)c(-c4ccc(Cl)cc4Cl)c(C(F)(F)F)oc23)CC1 | 0
C[C@@H]1CCCCO[C@@H](CN(C)C(=O)NC2CCCCC2)[C@@H](C)CN([C@H](C)CO)C(=O)c2cc(NS(C)(=O)=O)ccc2O1 | 0
N#Cc1c(-c2ccccc2Cl)c(C#N)c2nc3ccccc3n2c1N | 0
CCC1(COC(NC(=O)c2ccc(Cl)cc2Cl)(C(F)(F)F)C(F)(F)F)COC1 | 0
C=CC1(C)OCO/C1=C\C[N+](C)(C)C (stereo not given) | 0
C[C@H](CO)N1C[C@H](C)[C@H](CN(C)CC2CC2)Oc2c(NC(=O)c3ccc(-c4nccs4)cc3)cccc2C1=O | 0
Cc1[nH]n(-c2ccccc2)c(=O)c1Cc1c(Cl)cccc1Cl | 0
CC(C)(C)c1ccc(-c2nnc(SCC(=O)Nc3ccccc3[N+](=O)[O-])o2)cc1 | 0
COc1cc(OC)cc(C(=O)Nc2ccc(OCC(=O)O)cc2)c1 | 0
CC1CCC2(C)C(C(=O)O)=CCCC2C1(C)CCC1=CC(O)OC1=O (stereo not given) | 0
C[C@H](CO)N1C[C@H](C)[C@@H](CN(C)Cc2ccc3c(c2)OCO3)Oc2c(NC(=O)CCCCCC(=O)Nc3ccccc3N)cccc2C1=O | 0
CC(C)COC(=O)C(C)Oc1ccc2c3c(c(=O)oc2c1)CCC3 (stereo not given) | 122
Cc1cc(I)cnc1NC(=O)COc1ccc([N+](=O)[O-])cc1 | 0
C[C@@H]1CN([C@H](C)CO)C(=O)c2cc(NC(=O)Nc3ccc(F)cc3)ccc2O[C@@H]1CN(C)C(=O)Nc1ccc2c(c1)OCO2 | 0
Cc1ccc(S(=O)(=O)N(C)C[C@H]2Oc3ccc(NS(=O)(=O)c4ccccc4)cc3C(=O)N([C@H](C)CO)C[C@@H]2C)cc1 | 0
COc1cccc(NC(=O)N(C)C[C@@H]2OCc3cn(nn3)CCCC(=O)N([C@@H](C)CO)C[C@@H]2C)c1 | 0
Cc1ccc(C(=O)Nc2ccccc2C(=O)N2CCN(c3ccccc3)CC2)cc1S(=O)(=O)N1CCCCC1 | 144
CCN(CC)C(=O)N1CCN(CCC#N)CC1 | 0
COc1ccc(OC)c(NC(=O)CSc2nnc(C)s2)c1 | 0
Cc1ccc(N(C(C)C(=O)Nc2ccccc2C(=O)N2CCCC2)S(C)(=O)=O)cc1 (stereo not given) | 0
Cc1c(Cc2ccccc2)c(Cl)n2c(nc3ccccc32)c1C#N | 163.7
COC(=O)COc1ccc(NC(=O)c2ccc(OC)c([N+](=O)[O-])c2)cc1 | 118
SMILES | U2OS ROS induce
C[C@@H]1CN([C@H](C)CO)C(=O)Cc2cc(NS(=O)(=O)c3cccs3)ccc2O[C@@H]1CN(C)Cc1ccc(-c2ccccc2)cc1 | 0
COc1cc2oc(-c3ccccc3)cc(=O)c2c(OC)c1OC | 90
CC(C)(C)c1ccc(-c2nnc(-c3ccccc3NC(=O)/C=C\C(=O)O)o2)cc1 | 80
C[C@H](CO)N1C[C@H](C)[C@H](CN(C)S(C)(=O)=O)Oc2ccc(NC(=O)CCN3CCOCC3)cc2CC1=O | 0
Cc1c(Br)c([N+](=O)[O-])nn1CC(=O)Nc1ccc(F)cc1 | 0
CC(C)NC(=O)N(C)C[C@H]1Oc2ccc(NC(=O)NC3CCCCC3)cc2CC(=O)N([C@H](C)CO)C[C@H]1C | 0
c1ccc(Nc2ncnc3sc4c(c23)CCCC4)cc1 | 103
c1ccc(Cn2ccnc2SCc2nnc(-c3ccccc3)o2)cc1 | 105
Cn1c(=O)c2c(-c3ccc(C(C)(C)C)cc3)n(-c3cc(N)c(Cl)cc3Cl)cc2n(C)c1=O | 0
COc1ccc(-n2nnc3c(SCC(=O)Nc4cccc(C(F)(F)F)c4)ncnc32)cc1 | 261
C[C@@H]1CCCCO[C@@H](CN(C)C(=O)c2ccccc2)[C@@H](C)CN([C@H](C)CO)C(=O)c2cc(NS(=O)(=O)c3ccc(Cl)cc3)ccc2O1 | 0
Cc1cccc(NS(=O)(=O)c2cc(C(=O)Nc3ccccc3C(=O)N3CCOCC3)ccc2Cl)c1 | 0
COc1ccc(CN(C)C[C@H]2Oc3ccc(NS(=O)(=O)c4cccs4)cc3C(=O)N([C@@H](C)CO)C[C@H]2C)cc1 | 0
O=C(O)CC(Cc1ccc(Cl)cc1)C(=O)Nc1ccccc1I (stereo not given) | 0
CNC[C@@H]1Oc2ccc(NS(=O)(=O)c3cccs3)cc2CC(=O)N([C@H](C)CO)C[C@H]1C | 0
CC(=O)N(/C=C1\SC(=S)N(Cc2ccccc2)C1=O)c1ccccc1 | 0
C=CCn1c(-c2ccc(OC)cc2)c(C)sc1=Nc1ccc(C)cc1 | 0
CCC(C)NC(=O)C1CCCN(S(=O)(=O)c2cccc3cccnc23)C1 (stereo not given) | 0
CC1CCc2c(sc3ncnc(NCCCOC(C)C)c23)C1 (stereo not given) | 0
Cc1ccc(S(=O)(=O)Nc2ccc3c(c2)C(=O)N([C@H](C)CO)C[C@H](C)[C@H](CN(C)C(=O)CCCN(C)C)OCCCC[C@@H](C)O3)cc1 | 0
Cc1n[nH]c(=O)c2nc(-c3ccccc3)sc12 | 0
O=[N+]([O-])c1ccc(CSc2nnc(-c3ccccn3)n2-c2ccccc2)cc1 | 0
COC(=O)CCCCCCC(=O)N/N=C/C1(NC(=O)OC(C)(C)C)CCCC1 | 0
Cc1ccc(N(C(C)C(=O)Nc2ccc(Oc3ccccc3)cc2)S(C)(=O)=O)cc1C (stereo not given) | 0
C=C1C(=O)O[C@H]2C1CCC(=C)[C@@H]1C[C@H](OC(=O)C=C(C)C)C(=C)[C@@H]12 (stereo not given in full) | 0
SMILES | U2OS ROS induce
O=C(NCc1ccccn1)c1cccnc1SCCS(=O)(=O)c1ccc(C(F)(F)F)cn1 | 0
COc1ccc(NC(=O)Nc2ccc3c(c2)CC(=O)N([C@@H](C)CO)C[C@H](C)[C@H](CN(C)S(=O)(=O)c2cn(C)cn2)O3)cc1 | 0
O=C(c1ccc(F)cc1)N1CCCCC(Sc2nnc3sc4ccccc4n23)C1=O (stereo not given) | 0
C[C@@H]1CN([C@H](C)CO)C(=O)Cc2cc(NC(=O)NC3CCCCC3)ccc2O[C@H]1CN(C)CC1CC1 | 0
CN1C(=O)/C(=C\c2cn(CC(=O)N3CCOCC3)c3ccccc23)C(=O)NC1=S | 0
C[C@@H]1CN([C@@H](C)CO)C(=O)c2cccc(NC(=O)Nc3ccc4c(c3)OCO4)c2O[C@H]1CN(C)Cc1ccc(Cl)c(Cl)c1 | 0
COC(=O)C1=CO[C@@H](O[C@@H]2O[C@H](CO)[C@@H](O)[C@H](O)[C@H]2O)[C@H]2[C@@H]1[C@H](OC(=O)/C=C\c1ccc(O)cc1)C[C@]2(C)OC(C)=O | 0
Cc1[nH]n(-c2ccccc2)c(=O)c1/C=C1\C=NN=C1c1ccccc1 | 106
CCOc1ccc(OCC(=O)Nc2ccc(C)cc2[N+](=O)[O-])cc1 | 0
COc1ccc(OC)c(NC(=O)CSc2nncc3ccccc23)c1 | 0
COc1ccc(NC(=O)N(C)C[C@@H]2Oc3ncc(-c4cccc(C(F)(F)F)c4)cc3C(=O)N([C@H](C)CO)C[C@@H]2C)cc1 | 0
CCOc1ccc(-c2cc(C(=O)NCCCN3CCCCC3)c3ccccc3n2)cc1 | 0
CC(C)NC(=O)N(C)C[C@@H]1OCCCC[C@@H](C)Oc2ccc(NS(C)(=O)=O)cc2C(=O)N([C@H](C)CO)C[C@@H]1C | 0
CC(=O)O[C@@H]1[C@@H](O)C[C@@]2(C)C(CC[C@@H](C)C23Cc2c(O)cc4c(c2O3)CN([C@@H](CCC(=O)O)C(=O)O)C4=O)C1(C)C (stereo not given in full) | 0
C[C@@H]1CCCCO[C@@H](CN(C)C(=O)CCC(F)(F)F)[C@@H](C)CN([C@H](C)CO)C(=O)c2cc(NC(=O)C3CCCCC3)ccc2O1 | 0

Source: PubChem BioAssay
